Assay outcomes (PubChem)
Many of the other results were omitted from the sample, so hits are more common in it than they were.
FECH block: human FECH heme synthesis enzyme inhibition; purified FECH, Ni-mesoporphyrin absorbance 550 nm; calls only at 10 µM (by protocol); actives 3.3% (n = 20,000); AID 1671448;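 active = enzyme reaction rate more than 3 SD below the solvent-only control wells on the same plate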;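 also: lower slope than DMSO wells means FECH inhibition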
Target sequence (P22830 whole entry, looked up): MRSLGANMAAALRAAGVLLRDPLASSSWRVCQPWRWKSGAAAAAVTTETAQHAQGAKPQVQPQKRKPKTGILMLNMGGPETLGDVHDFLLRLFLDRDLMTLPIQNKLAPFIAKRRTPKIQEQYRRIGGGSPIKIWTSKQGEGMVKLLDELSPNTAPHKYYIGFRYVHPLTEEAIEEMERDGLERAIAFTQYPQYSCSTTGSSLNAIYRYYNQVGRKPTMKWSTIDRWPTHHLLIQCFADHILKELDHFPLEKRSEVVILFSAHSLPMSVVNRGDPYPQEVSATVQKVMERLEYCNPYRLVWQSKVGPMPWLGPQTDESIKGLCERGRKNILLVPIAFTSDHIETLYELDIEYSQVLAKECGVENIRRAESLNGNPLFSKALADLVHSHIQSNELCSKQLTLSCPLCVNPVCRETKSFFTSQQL
The depositor's hits bear a star; i = inactive; + = active, no number.

SMILES	FECH block
CCCNCc1cc(=O)n2[nH]c(NCc3ccccc3)nc2n1	i
CCCn1c(CNS(=O)(=O)c2ccc(Cl)cc2)nc2cccnc21	i
CCC1=NOC(C(=O)NCc2cccnc2Oc2ccc(C)nc2)C1 (stereo not given)	i
CC(C)c1ccc(S(=O)(=O)NCc2nc3cccnc3n2Cc2ccccc2)cc1	i
CC(C)Cc1ncc2c(n1)CN(C(=O)c1ccn3nnnc3c1)C2	i
CCNc1ncc(C(=O)N2CCc3cc(OC)c(OC)cc3C2)cn1	i
Cc1ccccc1S(=O)(=O)Nc1cnc(N2CCC(CCN3CCCCC3)CC2)c(C(=O)O)c1	i
C=CCN(Cc1ccccc1OC)C(=O)Cc1ccncc1	i
O=C(Nc1nc2n(n1)C(c1c(F)cccc1Cl)C=C(c1ccccc1)N2)c1ccccc1F (stereo not given)	i
CCc1c(C)nc2ncnn2c1Sc1ccc(NC(=O)Nc2cccc(C(=O)OC)c2)cc1	i
O=C(Nc1nc2n(n1)C(c1ccc(Cl)cc1)C=C(c1ccccc1)N2)c1ccc(Cl)cc1 (stereo not given)	i
c1cc(CN2CC(c3ccncc3)C2)cc(-n2cccn2)c1	i
CCOc1ccc(NCc2cc(=O)n3[nH]c(-c4ccc(C(C)(C)C)cc4)nc3n2)cc1	+
NC(=O)[C@H](Cc1ccccc1)N1Cc2ncccc2C1=O	+
O=C(Nc1ccccc1F)N1CCCCC1CCc1cccc(O)c1 (stereo not given)	i
O=S(=O)(c1ccccc1)N1CCC(n2c(C(F)(F)F)nc3cccnc32)CC1	i
CCn1c(=O)n(Cc2ccncc2)c(=O)c2cnc(-c3ccc(OC)cc3)nc21	+
O=c1c2c(nc3nc(CNc4ccccc4F)[nH]n13)CCC2	i
CCC(C(=O)Nc1cc(C)nn1C(CC)CC)n1cccn1 (stereo not given)	i
CCCC(=O)Nc1ccc(CC(=O)NCc2cnc(C)cn2)cc1	i
CCC(=O)Nc1nc2n(n1)C(c1ccccc1)C=C(c1ccccc1)N2 (stereo not given)	+
CC(C)n1c(CNS(=O)(=O)c2cccc(Cl)c2)nc2cccnc21	i
O=C1CC2(CCN(C(=O)C/C=C/c3ccccc3)CC2)CN1	i
O=C(NC1CC1)C1CCN(c2ccc(-c3ccccc3)nn2)CC1	+
O=C1CN(C(=O)CN2c3ccc(Br)cc3-c3ccccc3S2(=O)=O)c2ccccc2N1	i
SMILES	FECH block
Cn1c(=O)c(C(=O)NCc2ccc3c(c2)OCO3)nc2ccccc21	i
O=C(Nc1cccc(Br)c1)N1CCC(n2cnc3cccnc32)CC1	i
COc1ncc(-c2c(-c3ccccc3)ncn2CCN2CCCCC2)cn1	i
CC(C)CNc1nc(Nc2cccc(F)c2)c2cnn(-c3ccccc3)c2n1	i
CCOc1ccc(NC(=O)CN2CCN(Cc3ccc(F)cc3)S2(=O)=O)cc1	i
COc1ccc(C)cc1S(=O)(=O)N1CCN(c2nc(C)cc(N(C)C)n2)CC1	i
Cc1ccccc1-c1nc2nc(CNc3cccc(C)c3C)cc(=O)n2[nH]1	i
Cc1cccc(Cn2c(CNS(=O)(=O)c3cccs3)nc3cccnc32)c1	i
COc1ccc(OC)c(Nc2nc(NCc3ccccc3)nc3c2cnn3-c2ccccc2)c1	i
CNC(=O)[C@@H]1C[C@@H](N)CN1Cc1c(F)ccc(C)c1Cl	i
Cc1cccc(OCC(=O)Nc2cccc(OCc3cc(=O)n4ccc(C)cc4n3)c2)c1	i
Cc1ccc(NC(=O)CNCc2noc(-c3ccc4c(c3)OCO4)n2)c(C)c1	i
COc1ccc(-c2cc(C(=O)Nc3cccc(C)c3C)[nH]n2)cc1S(N)(=O)=O	i
Cc1nc2nc(-c3ccccc3)nn2c(Sc2ccccc2NC(=O)COc2ccc(Cl)cc2)c1C	+
Cc1ccc(-n2c(=O)n(Cc3ccccc3)c3c(C(N)=O)nc(-c4ccco4)nc32)cc1C	i
Cc1ccc(NC(=O)CN2CCN(Cc3cccc(C)c3)S2(=O)=O)cc1	+
COc1ccccc1CN(Cc1cccc(C)c1)C(=O)CC1CCC(=O)N1 (stereo not given)	i
CNC(=O)C1CCN(c2ncnc3sc(C)c(C)c23)C1 (stereo not given)	i
COc1ccc(N2CCCS2(=O)=O)cc1NC(=O)c1c(F)cccc1Cl	i
C1=CCC(c2cn(Cc3nccn3Cc3ccccc3)nn2)CC1 (stereo not given)	i
CCc1nc2nc(C)c(NC(=O)Nc3cccc(C(F)(F)F)c3)c(=O)n2[nH]1	i
CCc1ccc(NC(=O)CN2CCCN(Cc3ccc(Cl)cc3)S2(=O)=O)cc1	i
COCc1nc2cccnc2n1C1CCN(S(=O)(=O)c2ccccc2)CC1	i
CCOc1ccc(-c2cc(C(=O)NCc3ccc(S(N)(=O)=O)cc3)no2)cc1	+
C[C@@]1(O)CCN(C(=O)Cc2ccc(O)cc2)C[C@@H]1Cc1ccccc1	i
SMILES	FECH block
O=c1c2c(nc3nc(CNc4cccc(C(F)(F)F)c4)[nH]n13)CCC2	+
Cc1ccc(NCc2cc(=O)n3[nH]c(NCc4ccc(F)cc4)nc3n2)cc1Cl	i
Cc1nc2nc(C)c(NC(=O)Nc3cccc(Cl)c3)c(=O)n2[nH]1	i
COc1ccc(N2CCCS2(=O)=O)cc1NC(=O)c1ccc(Br)cc1	i
Cc1cc(C)n2nc(CN(C(=O)Cc3ccccc3)c3ccccc3)nc2n1	+
O=C(N[C@@H]1c2ccccc2C2(CCNCC2)[C@H]1O)c1scc2c1OCCO2	i
COc1ccc(-c2ncc3c(=O)n(Cc4cccc(Cl)c4)c(=O)n(C)c3n2)cc1	i
Cc1ccc(CNC(=O)c2nc[nH]c2C(=O)NCc2ccccc2)o1	i
Cc1cccc(C(C(=O)NCc2cnc(C)cn2)N(C)C)c1 (stereo not given)	i
CCc1csc(CNC(=O)c2ncc[nH]2)n1	+
Cc1ccc(NC2(C(=O)N(C)Cc3nc4ccccc4[nH]3)CCCC2)cc1	i
COc1ccc(-c2ccc(=O)[nH]n2)cc1S(=O)(=O)Nc1ccc(C)cc1C	i
Cn1c(=O)n(C)c2cc(Cn3ccnc3-c3ccc(CO)o3)ccc21	i
COCCN(Cc1ccc2c(c1)OCCCO2)Cc1cccs1	i
Cc1ccc(-n2c(CN3CCN(S(=O)(=O)c4cccs4)CC3)nc3cccnc32)cc1	+
CCc1cc(Sc2ccc(NC(=O)Nc3ccc(Cl)cc3)cc2)n2ncnc2n1	+
Cc1cc(=O)n2[nH]c(NCc3ccc(C(=O)Nc4ccc(Br)cc4)cc3)nc2n1	i
CC(C)CN1CCC(CNC(=O)c2ccc(N3CCN(C)C(=O)C3)nc2)C1 (stereo not given)	i
Cc1cccc(Nc2nc(N(C)C)nc3c2cnn3-c2ccccc2)c1	i
CC(C(=O)NCCCn1cncn1)n1cnc2ccccc21 (stereo not given)	i
COC(C)(C)CC(C)NCc1cc(-c2ccco2)on1 (stereo not given)	i
O=C(NCc1cccnc1)c1nc[nH]c1C(=O)N1CCC(Cc2ccccc2)CC1	i
Cc1ccc(-c2noc(C3CCN(C(=O)CN4C(=O)COc5ccccc54)CC3)n2)cc1	i
CCCn1ncc(C(=O)NCc2nnc(-c3ccccc3)o2)c1C	i
Cc1ccccc1OCC(=O)Nc1ccccc1Sc1c(C)c(C)nc2ncnn12	+
Cc1ccc(C(=O)N(Cc2nc3nc(C)cc(C)n3n2)c2cccc(C)c2)cc1	+
CN(C)S(=O)(=O)CCCN1CCCCC1c1nc2ccc(F)cc2[nH]1 (stereo not given)	i
